The text below walks through data of PubChem BioAssay AID1259336 (Sattelle Laboratory, UCL Respiratory, Division of Medicine, …, 2017).

Unmarked numbers belong to inactive results. Activity calls are given as the source filed them. No stated cut-off is given here; in the data, active means log2 fold change growth below about -1.8; inactive means the rest.

The test is described as follows: C. elegans growth inhibition, whole organism, log2 fold change (AID 1259336).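 Further: growth scored by imaging after five days at 20 °C.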 The following applies: anthelmintic screen, hits give low values.
On to `O=C(c1n[nH]c2c1CCCC2)N1CCN(Cc2ccc3c(c2)OCO3)CC1`, for which the log2 fold change growth was 0.387. Then `CCCCc1ccc(NC(=O)Nc2ccc(O[C@H]3CCCC[C@@H]3N(C)c3ccccc3)c(F)c2)cc1`, with -0.0752; and `Nc1ncnc2c1c(-c1cnc3ccccc3c1)nn2CC1CCNCC1`, with 0.195; and `O=C(Nc1nnc(-c2ccc(Cl)s2)o1)c1ccc(Cl)s1`, with 0.518.

On to `COc1ccccc1[C@H](C)NCC(=O)Nc1cc(C(F)(F)F)ccc1Cl`, for which the log2 fold change growth is 0.142. For `O=C(CN1CCOCC1)Nc1ccc2ncnc(Nc3ccc(OCc4cccc(F)c4)c(Cl)c3)c2c1`, the log2 fold change growth was -0.76.

Turning to `Cn1ncc2c(N3CCOCC3)nc(NCCc3c[nH]c4ccccc34)nc21`, the log2 fold change growth was 0.0196. As for `COc1nc2ccc(Br)cc2cc1[C@@H](c1ccccc1)[C@@](O)(CCN(C)C)c1cccc2ccccc12`, the log2 fold change growth is 0.248.

In the case of `COC(=O)c1ccc(F)cc1NS(=O)(=O)c1cccc(-c2cnn(Cc3ccccc3)c2)c1`, the log2 fold change growth is -0.413.

For `CC(C)n1ncc2c(C(=O)NC[C@@H](c3cccs3)N3CCOCC3)cc(-c3ccccc3)nc21`, the log2 fold change growth was -2.7 (active).

Take `CNCC[C@H](Oc1ccc(C(F)(F)F)cc1)c1ccccc1`: the log2 fold change growth is 0.102. In the case of `Cc1ccc2[nH]c([C@H]3CCCNC3)c(-c3ccncc3)c2c1`, the log2 fold change growth is 0.649. Then `Cc1cc(Nc2ccc(C(F)(F)F)cc2)n2ccnc2n1`, with 0.0805. Then `CCOc1ccc(-c2nc(NC(=O)CS(=O)(=O)c3ccccc3)sc2C)cc1`, with -1.31; and `Cc1[nH]c2ccccc2c1[C@H](c1cccs1)N1CCN(C)CC1`, with -0.0891; and `CCOc1ccc2cc(-c3nn(CC4CCN(C)CC4)c4ncnc(N)c34)ccc2c1`, with 0.151. Then `CC1=Nc2ccc(Cl)cc2[C@@](O)(c2ccc(C)cc2)N1CCN1CCCCC1`, with 0.034.

Turning to `CCCn1c(CNc2ccccc2O)nc2ccccc21`, the log2 fold change growth was 0.228. Then `CC1=NN(c2nc3ccccc3s2)C(=O)[C@H]1Cc1cccc2ccccc12`, with -0.647; and `CNC(=O)CNc1nc(-c2ccccn2)nc2scc(-c3ccccc3)c12`, with 0.152; and `O=C(Nc1ccc(C(F)(F)F)c(C(F)(F)F)c1)c1cc(Cl)ccc1O`, with 0.513. Then `Clc1cccc([C@H](c2ccc(CN3CCNCC3)cc2)n2ccnc2)c1`, with -0.356. Then `Brc1c(-c2ccc3c(c2)OCO3)nc2ncccn12`, with 0.0304. For the molecule `NS(=O)(=O)c1cncc(-c2ccc3nccc(-c4cn[nH]c4)c3n2)c1`, the log2 fold change growth was -0.501. As to `CN(C(=O)c1cc2c(-c3cncnc3)cccc2[nH]1)c1ccccc1`, the log2 fold change growth is -0.492. `O=C(NC1=NCCS1)c1sc2cc(F)ccc2c1Cl`: the log2 fold change growth was -0.159.

Regarding `Cc1[nH]n2c(=O)c3c(nc2c1-c1ccc(Cl)cc1)CCCC3`, the log2 fold change growth is -0.182. Then `Nc1ncnc2n[nH]c(Cc3cccc4ccccc34)c12`, with 0.242; and `COc1ccc(-c2cnc3ccc(N4CCCC4)nn23)cc1OC`, with -0.625. Then `Cc1ccccc1CN1CCC(O)(c2ccc(Cl)c(C(F)(F)F)c2)CC1`, with 0.151; and `COc1ccc(CCN2CCC(NCc3cccc(N(C)C)c3)CC2)cc1`, with 0.27. Turning to `Cc1cc(OCC(=O)Nc2ccc(C(C)C)cc2)n(C)c(=O)c1C#N`, the log2 fold change growth was 0.363.

Turning to `C[C@H]1CCCCN1C(=O)NCCc1coc(-c2ccc(F)cc2)n1`, the log2 fold change growth was 0.0232. Then `COc1ccc(CN2CCOc3ccc([C@@](C)(O)CN(C)C)cc3C2)cc1C`, with 0.162; and `CS(=O)(=O)c1cccc(-c2cnc3[nH]cc(-c4ccc(CCC(=O)O)cc4)c3c2)c1`, with 0.172; and `Cc1cc(C(=O)Nc2cnn(Cc3ccc(Cl)cc3Cl)c2)no1`, with 0.545. For the molecule `C[C@H](Oc1cccc(Cl)c1)C(=O)Nc1ccc2oc(-c3ccncc3)nc2c1`, the log2 fold change growth was 0.206.

As to `CC(C)[C@@H](C(=O)Nc1ccc(S(=O)(=O)N(C)C)cc1)c1ccc(Cl)cc1`, the log2 fold change growth is -5.06 (active).
